Test results reported in PubChem BioAssay AID1347145 (National Center for Advancing Translational Sciences (NCATS), 2019).
Inconclusive results are not listed. Calls of active or inactive are those of the source. The call rests on the fitted dose curve; in most records, active means well fitted inhibition curve with a large enough effect; inconclusive means small, poorly fitted or top-dose-only effect; inactive means no such curve, though single readings can be large or run the other way.

Each compound was assayed against N-terminal Xaa-Pro-Lys N-methyltransferase 1 (Homo sapiens) (UniProt Q9BV86) (assay: qHTS Assay for Inhibitors of N-terminal methyltransferase 1 (NTMT1): MTaseGlo Assay Confirmatory Screen, Round 1). Conditions: Recombinant NTMT1, MTase-Glo SAH luminescence; series mostly up to 57.1 µM.
Sequence of N-terminal Xaa-Pro-Lys N-methyltransferase 1 (Homo sapiens) (Q9BV86 whole entry, looked up): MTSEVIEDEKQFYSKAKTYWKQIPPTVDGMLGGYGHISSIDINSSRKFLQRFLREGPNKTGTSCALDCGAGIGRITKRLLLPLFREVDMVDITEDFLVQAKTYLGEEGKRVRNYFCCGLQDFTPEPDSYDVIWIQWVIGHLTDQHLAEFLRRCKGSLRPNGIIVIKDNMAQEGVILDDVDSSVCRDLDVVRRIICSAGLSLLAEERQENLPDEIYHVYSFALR
Excerpt: Assay Submitter (PI): Rong Huang Ph.D, Purdue University, West Lafayette, IN 47907 The N-terminal methytransferase 1 is the first methyltransferase that methylates protein alpha-N-amines and plays an important role in regulating cell mitosis, chromatin interactions and DNA repair. It is observed to be over-expressed in various cancer patient tissues like malignant melanoma and colorectal cancer tissues. Knockdown of NTMT1 in cancer cells causes cell mitotic defects and enhances sensitivity to DNA damaging chemotherapeutics. […] These critical cellular processes in which NTMT1 is implicated, coupled with emerging links to cellular dysfunction, strengthen the inference that NTMT1 is a compelling novel anticancer target. Progress have been made in understanding the molecular properties of NTMT1 and the biological consequences of protein alpha-N-terminal methylation, but there are no specific small molecule probes available for NTMT1 to fully characterize its MTase activity. To address this unmet need, a panel of assay is created and established to enable quantitative high-throughput screening (qHTS) for novel, potent, and selective small molecule NTMT1 inhibitors. Two orthogonal qHTS that use different reagents (ThioGlo vs. MTaseGlo) are developed for primary robotic screening against the NCATS chemical library of more than 400,000 small molecules. Identified inhibitors are reacquired, validated, and further characterized. MTaseGlo Assay is a luminescence screen that measure the activity of methyltransferases based on the reaction product S-adenosyl homocysteine (SAH). The substrate SAM is converted to SAH upon enzyme activation. MTase-Glo reagent and detection solution convert SAH to ATP and measure the light from the luciferase reaction. […] Early Translation Branch (ETB) National Center for Advancing Translational Sciences (NCATS) National Institute of Health (NIH)
Materials: NTMT1 enzyme, substrate SPKRIA, control peptide RCC1-6 is provided by the Huang laboratory. MTaseGlo Assay: In brief, 3 µL of enzyme mixture (final concentrations of 125 nM and 100 µM for NTMT1 and SAM, respectively) into all wells of a 1,536-well solid-bottom white plate (Greiner Bio One, Monroe, NC). 23 nL of DMSO or Ac-RCC1-10 (final concentration range 234 nM to 143 microM) was transferred via Wako Pin-tool (Wako Automation, Richmond, VA) and incubated (RT) for ~15 minutes. Next, 1 µL of substrate (final concentration 1 µM) or buffer was dispensed, and the reaction proceeded for 30 minutes (RT, protected from light) followed by a 1 microL addition of [5X] MTase-Glo Reagent(R). Samples were incubated (RT, protected from light) for 30 minutes to allow for SAH to be converted to ADP, followed by a 5 microL addition of [1X] MTase-Glo Detection Solution(R) to allow for ADP to be converted to ATP, which was then detected with a luciferase reaction. Samples were centrifuged for 15 seconds at 1,000 RPM's, followed by a RT incubation for 30 minutes. Plates were then read using Luminescence optics on a ViewLux detector. Data were normalized to no-enzyme (0% activity) and no-inhibitor (DMSO; 100%) controls, and the resulting percent inhibition data were fitted to a 4-parameter Hill equation using Graphpad Prism.
For `COc1cc2nc(N3CCCN(C)CC3)nc(N(C)C3CCN(C)CC3)c2cc1OC`, the outcome was “inactive”.
With `Nc1ncnc2c1ncn2[C@@H]1O[C@@H]2COP(O)(=S)O[C@H]2[C@H]1O` (stereo partly drawn) the outcome was “inactive”.
For `CCNC(=O)[C@H]1O[C@@H](n2cnc3c(N)ncnc32)[C@H](O)C1O` (stereo partly drawn), the outcome was “inactive”.
In the case of `Nc1ncnc2c1ncn2[C@@H]1O[C@H](COP(=O)(O)OP(=O)(O)OP(=O)(O)O)[C@H]2OC3(O[C@H]21)C([N+](=O)[O-])=CC(=[N+]([O-])[O-])C=C3[N+](=O)[O-]` (stereo partly drawn), the outcome is reported as “inactive”.
With `CCN(CC)c1ncnc2c1ncn2[C@@H]1O[C@H](COP(=O)(O)OP(=O)(O)C(Br)(Br)P(=O)(O)O)[C@@H](O)[C@H]1O` the outcome was “inactive”.
For `Nc1ncnc2c1nc(Sc1ccc(Cl)cc1)n2[C@@H]1O[C@@H]2COP(O)(=S)O[C@H]2[C@H]1O` (stereo partly drawn), the outcome was “inactive”.
In the case of `Nc1ncnc2c1ncn2[C@@H]1O[C@@H]2CO[P@](=O)(S)O[C@H]2[C@H]1O`, the outcome is reported as “inactive”.
In the case of `Nc1ncnc2c1ncn2[C@@H]1O[C@H](COP(=O)(O)CP(=O)(O)O)[C@@H](O)[C@H]1O`, the outcome is reported as “inactive”.
